# TDP43 rescue – qHTS of TDP-43 Inhibitors. Potency, µM (series often up to 46.1 µM), for inactives: at the top dose growth rescue (activation), hits mostly activators. 1.8% of 410,000 active. AID 652104, 2013. TDP-43 expressing yeast growth rescue, BacTiter-Glo, 24 h; further: % of control where 0% means no effect; nearly all actives have a fitted effect of over 50% in size
#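 In this qHTS, compounds that restore growth of yeast expressing TDP-43 appear as activators. Cells (OD600=0.02, galactose medium, raffinose-pregrown) are incubated with compound 24 hr at 30 deg C and growth is quantified by BacTiter-Glo.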
# FUS suppressor – qHTS for Suppressors of FUS Proteinopathy: Primary screen using FUS-linked yeast assay | AID 1347120, 2019 | S. cerevisiae FUS-expressing, growth rescue, OD600, 24 h | 0.24% of 390,000 active | Potency, µM (series often up to 76.6 µM), hits mostly activators;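 further: plate controls were DMSO vehicle for no effect and reference control for full effect; nearly all actives have a fitted effect of over 55% in size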
#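 Cultures pregrown in 2.5% raffinose medium are shifted to minimal medium containing 2% galactose to express toxic FUS. Compounds are tested at several concentrations. After 24hr at 30C, growth is quantified at 600 nm absorbance.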
# Abeta rescue – qHTS for compounds that reverse cellular toxicity of Amyloid beta (A-beta) peptide in yeast: Primary Screen | Potency, µM (top dose mostly 46.1 µM), actives largely listed as activators | AID 1347071, 2019 | 0.063% of 410,000 active | yeast expressing A-beta42, growth rescue, OD600, 48 h; response scale: 0% DMSO, 100% iron-clioquinol control; further: nearly all actives have a fitted effect of over 55% in size
#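 Yeast A-beta toxicity model in growth medium with pinned compounds, 48 h at 30 C; growth read as absorbance at 600 nm. Normalized to FeCl3/clioquinol equimolar mix (positive) and DMSO (negative).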
# aSyn yeast inh – qHTS of alpha-syn Inhibitors. Potency, µM (titrated, usually from 46.1 µM), without a hit: at the highest dose growth rescue (activation), hits mostly activators. Yeast expressing alpha-synuclein, growth rescue, BacTiter-Glo, 24 h. 0.14% of 370,000 active. AID 652106, 2013; further: % of control where 0% means no effect; nearly all actives have a fitted effect of over 65% in size
#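 Screening used galactose-induced yeast with toxic alpha-synuclein levels, exposed to compound for 24 hr at 30 deg C. Cell growth, read with BacTiter-Glo luminescence, gave the measured signal.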
# Active calls of the source: *; i = inactive; ? = inconclusive; . = not tested or not shown; [ ] = remark or other dose. Hits are enriched below; roughly 2.1% of the tested compounds scored in any of these assays. The call rests on the fitted dose curve; in most records, active means well fitted curve in the direction sought with a large enough effect; inconclusive means small, poorly fitted or top-dose-only effect, or another doubt; inactive means no such curve, though single readings can be large; an effect the other way counts as inactive or inconclusive. Potency means the concentration at half of the fitted maximal effect.
SMILES,TDP43 rescue,FUS suppressor,Abeta rescue,aSyn yeast inh
COc1ccc(-c2ccc(=O)n(CC(=O)Nc3ccccc3C(F)(F)F)n2)cc1,?,i,i,.
COc1ccc(C(=O)NNC(=S)NC(=O)c2ccco2)cc1,?,i,i,-19.6%
COc1ccc(N=C2SCC(=O)N2Cc2ccccc2)cc1,12.6µM*,i,i,-14.2%
O=C(CSc1nnc(-c2ccc(F)cc2)o1)Nc1ccccc1N1CCOCC1,22.4µM*,i,i,?
CCCCCCSc1ccc(-c2nc3ccc(C)cn3c2NCCCC)cc1OC,-92.6%,15.8µM*,i,-62.8%
CC(C)N(C(=O)[C@H]1C[C@H](CC(=O)NCC23CC4CC(CC(C4)C2)C3)C(=O)N2CCc3c([nH]c4cc(-c5ccco5)ccc34)[C@]12C)C(C)C,1.3%,i,i,-10.4%
Cc1cccc(C(=O)NCCc2sc(-c3ccccc3)nc2C)c1,?,i,i,?
CCCCCC(=O)NNC(=S)NC(=O)c1cccc([N+](=O)[O-])c1,?,.,?,15.8µM*
CN1CCN(C(=O)c2cc3c(=O)n4ccccc4nc3s2)CC1,-10.6%,i,i,1.2%
Cc1nc2ccc(NC(=O)N3CCCCC3)cc2s1,-13.9%,i,i,-0.2%
O=Cc1ccccc1OCCOc1ccccc1C=O,-43.7%,i,i,-6.0%
COc1ccc(/C=C/C(=O)NC(=S)NNC(=O)c2ccco2)cc1,?,i,7.08µM*,24.4%
Cc1ccc(C(=O)OCC(=O)NC2CCCC(C)C2C)s1 (stereo unspecified),?,i,i,27.9%
CC1(C)N=C(N)N=C(N)N1c1ccc(CCCCc2ccccc2)cc1,10.8%,i,i,-6.8%
CC(=O)Oc1ccc(Cn2c(C)c(C(=O)N(C)Cc3ccc(F)cc3)sc2=O)cc1,0.0%,i,i,7.1%
CCc1cccc(CC)c1NC(=O)c1cccc(NC(=O)c2ccccc2)c1,21.4%,i,i,-7.6%
O=C(CCS(=O)(=O)c1nc(-c2ccc3c(c2)OCO3)cc(C(F)(F)F)n1)Nc1ccccc1C(F)(F)F,-11.1%,i,i,.
Cc1ccccc1NC(=O)N1C2CCC1CC(O)(c1cccnc1)C2 (stereo unspecified),10.5%,i,i,1.8%
Cc1ccc(C=Nc2cccnc2N)cc1,4.5%,i,i,8.8%
COc1ccc([N+](=O)[O-])cc1NC(=O)c1ccc(CN(c2ccc(C)c(C)c2)S(C)(=O)=O)cc1,-1.8%,i,i,-3.6%
Cc1cccc(CCNC(=O)c2cnc3c(C)cccn3c2=O)c1,28.2µM*,i,i,.
O=C(CN1C(=O)COc2ccc(S(=O)(=O)NC3CCCC3)cc21)Nc1ccc(F)c(Cl)c1,-3.6%,20µM*,i,.
S=C1NC2(CCCCCC2)N=C1c1ccccc1,?,i,5.01µM*,7.3%
S=c1[nH]nc(-c2cc3c(s2)-c2ccccc2CC3)o1,14.1µM*,i,i,-7.2%
CNCC(=O)Nc1ccc(OC(F)(F)F)cc1,27.6%,i,i,3.1%
SMILES,TDP43 rescue,FUS suppressor,Abeta rescue,aSyn yeast inh
CC(C)(C)OC(=O)N1CCC(c2c(C(=O)N3CCN(c4ccc(Cl)cc4)CC3)cnn2-c2ccc(F)cc2F)CC1,?,22.4µM*,i,.
CC(C)C[C@H]1CNC(=S)N1C[C@H]1CCCN1C[C@H](Cc1ccccc1)N1C[C@H](CC(C)C)N(CCc2ccccc2)C1=S,?,25.1µM*,?,-46.0%
CS(=O)(=O)Nc1cccc(NC(=O)c2cccc3c(-c4ccc(F)c(F)c4)coc23)c1,10.3%,20µM*,i,-0.1%
Fc1ccc(C(NCCc2ccc(Cl)cc2)c2nnc(-c3ccccc3Cl)o2)cc1 (stereo unspecified),31.6µM*,i,i,.
O=C1N=C2N(CCN3CCCCC3)c3ccccc3N2/C1=C\c1ccc([N+](=O)[O-])s1,-1.0%,i,i,6.9%
Cc1cc(Cl)ccc1C(=O)C1CCCN(C(=O)c2ccsc2)C1 (stereo unspecified),12.6µM*,i,i,9.9%
CCCCn1cnc2cc(NCc3ccccc3Cl)ccc21,18.1%,i,i,.
COc1ccc(C(=O)COC(=O)c2cc([N+](=O)[O-])ccc2N2CCOCC2)c(OC)c1,?,.,i,0.0%
CCOC(=O)C1CCCCN1S(=O)(=O)c1ccc2c(c1)CC(C)N2C(=O)C1CCC1 (stereo unspecified),24.3%,25.1µM*,.,9.9%
C[C@H](CO)N1C[C@H](C)[C@H](CN(C)C(=O)Nc2ccc3c(c2)OCCO3)OCc2cnnn2CCCC1=O,21.8%,i,i,0.0%
CC(C)CN1CCC(CN(C)Cc2nc(-c3cnccn3)no2)CC1,5.5%,i,i,0.1%
Cc1cc(Oc2ccc(N)cn2)cc(C)c1Cl,1.1%[1.82 µM],i,i,8.7%
C=CCNc1nc(Cl)nc(NC2CCCCC2)n1,15.8µM*,i,i,-16.9%
CN(C)CC(C(=O)c1ccccc1)c1ccccc1 (stereo unspecified),8.5%,.,i,-1.3%
CN(Cc1cc(Cl)cc(Cl)c1)CC(C(=O)c1ccccc1)c1ccccc1 (stereo unspecified),12.6µM*,.,i,26.0%
Cc1ccc(NC(=O)Cn2nnc(C(=O)Nc3ccc(C)c(C)c3)c2N)cc1,3.8%,22.4µM*,i,2.8%
CCCC(C(=O)Nc1ccc(S(=O)(=O)N2CCOCC2)cc1)c1ccccc1 (stereo unspecified),-19.3%,?,i,4.9%
Cc1cc(=O)[nH]c(N/N=C/c2cc(C)n(-c3ccccc3)c2C)n1,-17.7%,31.6µM*,i,1.2%
CCc1ccc(-c2nnn(CCC(=O)OC)n2)cc1,15.8µM*,i,i,8.4%
COc1ccc(-c2csc(C(C)(O)c3ccc(OC)cc3)n2)cc1 (stereo unspecified),0.0%,i,?,6.31µM*
C/C(=N\NC(=S)NCC(C)(C)C)c1cc(F)cc(F)c1O,12.6µM*,i,?,8.5%
c1ccc2c(c1)OCCOCCOc1ccccc1OCCOCCO2,11.2µM*,i,i,17.0%
COc1cc(OC)cc(C(=O)NCc2n[nH]c(=S)n2-c2ccccc2)c1,-13.6%,i,i,-2.4%
CCOC(=O)c1cccc(Nc2nc(-c3cccnc3)nc3ccccc23)c1,17.8µM*,i,i,13.9%
Cc1c(OCC(=O)C(C)(C)C)ccc2c(-c3ccccc3)cc(=O)oc12,25.1µM*,i,?,2.0%
Cc1c(C(=O)O)oc2c1-c1nn(Cc3ccccc3Cl)cc1CC2,15.8µM*,i,i,.
Cc1ccc(-c2csc(C(O)c3ccccc3)n2)cc1C (stereo unspecified),25.1µM*,i,i,?

# Screens (PubChem BioAssay)
